The whole screen tested about 2,200 compounds, of which about 1,300 (59%) were called active. The set was probably picked from earlier hits. A selection follows. Entries with a potency or affinity are not part of this list. Unmarked numbers belong to inactive results. How the calls were made is not given here.
Assay: THP-1 cell cytotoxicity, dose response, cytotoxicity control for Salmonella PhoP regulon inhibitors, S. typhimurium screen hits (AID 2253)
Conditions: THP-1 viability, CellTiter-Glo luminescence, 72 h; series mostly up to 50 µM; viability: at the top concentration
In the case of `CC1COc2c(N3CCN(C)CC3)c(F)cc3c(=O)c(C(=O)O)cn1c23` (centres undefined), the “viability” value is reported as 84.5%.
With `Cn1ncc(N=Cc2ccccc2O)c1C(=O)Nc1ccccc1` the “viability” value was 93%.
In the case of `CCOC(=O)c1c(/N=C/c2ccc(O)cc2O)sc2c1CCC2`, the “viability” value is reported as 82.9%.
With `CCCc1ccc(C(=O)CCC(=O)O)cc1` the “viability” value was 88.6%.
For `CCOC(=O)c1ccccc1C(=O)N1CCOCCOCCOCC1`, the “viability” value was 93.6%.
With `COc1ccccc1N1CCN(C(=O)CSc2nc3ccccc3o2)CC1` the “viability” value was 80.6%.
For `COc1ccc(C2C(C#N)=C(N)OC3=C2C(=O)CCC3)cc1Cn1cc([N+](=O)[O-])cn1` (centres undefined), the “viability” value was 80.3%.
In the case of `CCOC(=O)c1[nH]c2ccccc2c1NC(=O)C(C)(C)C`, the “viability” value is reported as 94.1%.
For `Cc1ccc2nc(SCC(=O)c3c(C)[nH]c4ccccc34)[nH]c2c1`, the “viability” value was 98.8% [at 25 µM].
With `CNC(=O)CSc1nnc(-c2cccnc2)n1CCc1ccccc1` the “viability” value was 108%.
For `CCCCC1CCC(C(=O)Nc2ccccc2)CC1` (centres undefined), the “viability” value was 97.9%.
In the case of `Cc1cccc(NC(=O)c2ccc(Cn3cc(C(F)(F)F)ccc3=O)cc2)c1`, the “viability” value is reported as 83%.
For `Cn1cnnc1SCC(=O)Nc1cccc(C(=O)O)c1`, the “viability” value was 93.3%.
For `S=C(c1ccc2c(c1)OCO2)N1CCCC1`, the “viability” value was 97.4%.
With `c1ccc(-c2ncnc3nc4n(c23)CCC4)cc1` the “viability” value was 107%.
With `Cc1c(Cl)cccc1NC(=O)CSc1ncnc2c1cnn2CCc1ccccc1` the “viability” value was 95.6%.
For `COC(=O)C1C(O)C(C)C(O)C(C)(O)/C=C\C=C(/C)C(=O)Nc2c(C)c(OC(C)=O)c3c(c2O)C(=O)C(C)=C2OCOC(=C23)/C(C)=C/C(C)(O)C(O)C(C)C1O` (centres undefined), the “viability” value was 91.6%.
With `CCSc1nnc(NC(=O)Cc2cccc(OC)c2)s1` the “viability” value was 96.9%.
In the case of `CNc1nnc(-c2cccc(N(C)C)c2)s1`, the “viability” value is reported as 82.4%.
In the case of `O=C(COc1ncnc2sccc12)N1CCN(S(=O)(=O)c2ccc(Cl)cc2)CC1`, the “viability” value is reported as 94.2%.
In the case of `C=CCOc1ccccc1CNCCCN1CCOCC1`, the “viability” value is reported as 87.5%.
For `COc1cccc(OCC(O)CN2CCN(c3ccccn3)CC2)c1` (centres undefined), the “viability” value was 98.9%.
For `COc1ccc(OC)c(NC(=S)NCCCN2CCOCC2)c1`, the “viability” value was 91.4%.
For `Cc1ccc(NC(=S)NCCc2ccccc2)c(C)c1`, the “viability” value was 80.4%.
For `O=C(O)c1cc(NCc2ccc3c(c2)OCO3)ccc1N1CCOCC1`, the “viability” value was 99.6%.
For `c1ccc(Cn2nnc3c(NCc4ccc5c(c4)OCO5)nc(C4CC4)nc32)cc1`, the “viability” value was 115%.
With `COc1ccc(NC(=O)CN2CCCCC2)c([N+](=O)[O-])c1` the “viability” value was 88.2%.
For `CCOc1ccc(N/C=C/C(=O)c2ccc(OC)cc2)c([N+](=O)[O-])c1`, the “viability” value was 88%.
For `CCCc1nnc(NC(=O)c2cn(CC)c3cc(N4CCN(C)CC4)c(F)cc3c2=O)s1`, the “viability” value was 98.7%.
In the case of `Cc1nc(SCC(=O)NC(C)c2ccccc2)c2oc3ccccc3c2n1` (centres undefined), the “viability” value is reported as 99.9%.
For `CCCn1c(SCC(=O)NCCc2ccccc2)nnc1-c1cccnc1`, the “viability” value was 102%.
With `Cn1ccnc1C(O)c1ccc(OCc2ccccc2)cc1` (centres undefined) the “viability” value was 94.7%.
With `CCOC(=O)c1c(N)ssc1=S` the “viability” value was 94.8%.
With `O=S1(=O)CC(O)C(Nc2ccccc2Cl)C1` (centres undefined) the “viability” value was 94.2%.
In the case of `NC(=O)c1c(N)sc2c1CCCCC2`, the “viability” value is reported as 110%.
With `O=C(Nc1cnn(Cc2ccc(F)cc2)c1)c1cnccn1` the “viability” value was 100%.
With `O=C(Nc1cnc2ccccc2c1)N1CCOCC1` the “viability” value was 94.5%.
With `CC(C)(C)n1ncc2c(=O)n(CC(=O)Nc3ccc4c(c3)OCO4)cnc21` the “viability” value was 83.4%.
In the case of `CC(C)n1cc(C(=O)N2CCCC(N3CCN(c4ccc(F)cc4)CC3)C2)cn1` (centres undefined), the “viability” value is reported as 96.6%.
For `O=[N+]([O-])c1ccc(N2CCN(CCOc3nonc3-c3ccccc3)CC2)c(Cl)c1`, the “viability” value was 97.4%.
With `Cc1ccc(-n2nnnc2SCC(=O)Nc2ncc(Cc3ccccc3Cl)s2)cc1` the “viability” value was 104%.
For `Cc1ccc(NS(=O)(=O)c2ccc(N3C(=O)CCC3=O)cc2)cc1`, the “viability” value was 81.5%.
In the case of `CCC(CC)C(=O)N1c2ccc(F)cc2CCC1C` (centres undefined), the “viability” value is reported as 88.7%.
In the case of `CCOC(=O)N1CCN(C(=O)c2cn(CC)c3cc(N4CCN(C)CC4)c(F)cc3c2=O)CC1`, the “viability” value is reported as 95%.
In the case of `Nc1[nH]c(=O)ncc1F`, the “viability” value is reported as 104%.
In the case of `O=C(NCCc1cn2ccccc2n1)c1ccccc1F`, the “viability” value is reported as 86.2%.
For `Cc1nnc(NC(=O)CSc2ncnc3scc(-c4ccccc4)c23)s1`, the “viability” value was 100%.
With `CC(C)CCn1c(SCC(=O)N2CC(=O)Nc3ccccc32)nc2scc(-c3cccs3)c2c1=O` the “viability” value was 94.8%.
For `COC(=O)c1ccc(NC(=S)Nc2ccc3ccccc3c2)cc1`, the “viability” value was 82.9%.
With `COC(=O)c1ccccc1Oc1cnc2ccccc2n1` the “viability” value was 95.5%.
In the case of `COc1ccc(/C=N/NC(=O)CC(=O)NCc2cccnc2)cc1`, the “viability” value is reported as 90.9%.
With `CC(=O)N1CCN(c2cc3c(cc2F)c(=O)c(C(=O)O)cn3C2CC2)CC1` the “viability” value was 103%.
For `CC(=O)c1sc(NC(=O)COc2ccc([N+](=O)[O-])cc2)nc1C`, the “viability” value was 92.2%.
In the case of `Cn1c(CO)cnc1SCc1ccc([N+](=O)[O-])cc1`, the “viability” value is reported as 90.9%.
With `CCOC(=O)CC(=O)CSc1nc2c(c(C)c1C#N)CCC2` the “viability” value was 92.9%.
With `Cc1cc2c(c(=O)n1C)C(Cc1ccccc1)C(C#N)=C(N)O2` (centres undefined) the “viability” value was 96.5%.
For `O=C1Nc2ccccc2C(O)(C(=O)N2CCCCC2)N1c1ccccc1` (centres undefined), the “viability” value was 81.5%.
With `O=C1CC(c2ccccc2)n2ncnc2N1` (centres undefined) the “viability” value was 92.4%.
In the case of `NC1CCN(c2c(F)cc3c(=O)c(C(=O)O)cn(C4CC4)c3c2Cl)C1` (centres undefined), the “viability” value is reported as 93.8%.
